# Data taken from PubChem BioAssay (NCATS).
# “And” between values parts separate entries of the source, which are not always exact repeats. Equal entries are not always repeated. Records with an inconclusive call do not appear. A call without a number means that no potency is given here. The source made the active and inactive calls. Unless noted, calls come from the whole dose curve; as a rule, active = well fitted curve in the direction sought with a large enough effect; inconclusive = small, poorly fitted or top-dose-only effect, or another doubt; inactive = no such curve, though single readings can be large; an effect the other way counts as inactive or inconclusive.
# What was measured:
# [1] = biological target: Glucocorticoid receptor (Homo sapiens) (UniProt P04150); experiment: GR-GFP Redistribution (AID 450;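 active = compounds whose dose series gives a full or clear partial fitted curve of increased nuclear translocation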; note: potency is the fitted concentration of half-maximal effect); conditions: U2OS GR-GFP nuclear translocation, laser cytometry, 2 h
# [2] = biological target: Glucocorticoid receptor (Homo sapiens) (UniProt P04150); experiment: GR-EFC Redistribution (AID 451; calls by dose curve; note: potency is the fitted concentration of half-maximal effect); conditions: CHO-K1 GR-EFC translocation, beta-gal luminescence, 2 h
# Summary of the method: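 CHO-K1 cells stably expressing nuclear-localized β-gal enzyme acceptor and GR fused C-terminally to the enzyme donor fragment; ligand-driven nuclear translocation restores β-gal by complementation. Compounds titrated up to 46 uM final, 2 h at 37 °C; luminescence read.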
# [3] = biological target: Guanine nucleotide-binding protein G(i) subunit alpha-1 (Homo sapiens) (UniProt P63096); experiment: qHTS Assay for Inhibitors of RGS12 GoLoco Motif Activity (Green Fluorophore) (AID 879);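 note: negative values mean loss of peptide binding seen as reduced polarization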
# Summary of the method: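 A drop in FITC polarization marked displacement of the FITC-tagged RGS12 GoLoco peptide (10 nM) from Gαi1 (50 nM). Compounds were incubated 10 min at room temperature in Tris pH 7.5 buffer containing 150 mM NaCl, 0.1 mM GDP and 0.05% NP40; unlabeled peptide titration served as control.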
# [4] = qHTS Assay for Identification of Small Molecule Agonists for Thrombopoietin (TPO) Signaling Pathway (AID 917)
# Summary of the method: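 Stimulation at the TPO EC50 (26 pM final) was used to detect activators. Ba/F3 mouse cells bearing human TPO receptor and a luciferase reporter under the Glycoprotein IIb promoter were exposed to compounds for 24 hrs at 37 C.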
# [5] = biological target: Muscarinic acetylcholine receptor M1 (Rattus norvegicus) (UniProt P08482); experiment: qHTS Assay for Antagonists of Acetylcholine Muscarinic M1 Receptor: Kinetic Measurement of Intracellular Calcium Response (AID 943);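 note: Fluo-4 calcium signal as peak divided by basal fluorescence over 4 min; nearly all actives have a fitted effect of over 75% in size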
# Summary of the method: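 Antagonism is measured as inhibition of the carbachol-evoked calcium rise in CHO cells transfected with rat M1. Cells are dye-loaded, exposed to compound for 10 min, then stimulated with 100 nM carbachol (EC80).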
# [6] = biological target: Muscarinic acetylcholine receptor M1 (Rattus norvegicus) (UniProt P08482); experiment: qHTS Assay for Antagonists of Acetylcholine Muscarinic M1 Receptor: Measurement of IP-One Response (AID 944); note: nearly all actives have a fitted effect of over 75% in size
# Summary of the method: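 Antagonist mode with rat M1 receptor transfected into CHO cells. Compound is added first for 10 min, carbachol at its EC80 follows for 30 min, and lysis reagents then allow TR-FRET detection of accumulated IP1.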
# [7] = biological target: Pyruvate kinase (Leishmania mexicana) (UniProt Q27686); experiment: qHTS Validation Assay for Inhibitors of Leishmania Mexicana Pyruvate Kinase (AID 945)
# Summary of the method: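 The enzyme is a highly purified E451W mutant of LmPYK used at 0.2 nM. It converts 0.5 mM PEP and 0.1 mM ADP over 1 h at room temperature; product ATP is quantified by luciferase luminescence relative to DMSO controls.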
# [8] = biological target: Pyruvate kinase PKM (Homo sapiens) (UniProt P14618); experiment: qHTS Assay for Activators of Human Muscle Pyruvate Kinase (AID 954; active = well fitted curve in the direction sought with a large enough effect, not every such curve was filed as active)
# Summary of the method: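 A coupled luminescent readout tracked ATP made from ADP by purified PKM2. Final conditions included 0.1 nM enzyme, PEP and ADP at 0.5 and 0.1 mM, pH 7.2 imidazole buffer with BSA, and a one-hour room-temperature reaction.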
# [9] = biological target: Alpha-galactosidase (Coffea arabica) (UniProt Q42656); experiment: Counterscreen for Glucocerebrosidase Inhibitors: qHTS Assay for Coffee Bean alpha-Galactosidase at pH 4.5 (AID 957)
# Summary of the method: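 Enzyme is added first (2 nM final), then compounds titrated from 0.7 nM to 77 uM, then 80 uM 4-methylumbelliferyl alpha-D-galactopyranoside; after 20 min at room temperature a pH 10 NaOH/glycine stop precedes fluorescence reading at 365/440 nm.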
# [10] = biological target: Alpha-galactosidase A (Homo sapiens) (UniProt P06280); experiment: Counterscreen for Glucocerebrosidase Inhibitors: qHTS Assay for Human alpha-Galactosidase at pH 4.5 (AID 992)
# Summary of the method: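 Citrate buffer pH 4.5, Tween-20 0.005%. Enzyme 2 nM, substrate 80 uM, 20 min RT. Stop pH 10. Fluorescence Ex 365/Em 440. AC50 by Hill fit.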
# [11] = biological target: alpha-glucosidase (Oryza sativa, rice) (UniProt Q653V4); experiment: Counterscreen for Glucocerebrosidase Inhibitors: qHTS Assay for Rice alpha-Glucosidase at pH 5.0 (AID 997)
# Summary of the method: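 Endpoint fluorogenic assay at pH 5.0: compounds (0.7 nM to 77 uM) titrated against 4 nM rice enzyme and 400 uM 4-MU-alpha-glucoside for 20 min at room temperature; NaOH/glycine stop, read ex 365/em 440 nm, Hill-fitted AC50.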
# [12] = biological target: Alpha-galactosidase (Coffea arabica) (UniProt Q42656); experiment: Counterscreen for Glucocerebrosidase Inhibitors: qHTS Assay for Coffee Bean alpha-Galactosidase at pH 5.9 (AID 998)
# Summary of the method: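 In 50 mM citric acid pH 5.9 with 0.005% Tween-20, coffee bean enzyme hydrolyses 80 uM 4-MU alpha-D-galactopyranoside over 20 min at RT. Activity is normalized to controls; AC50 comes from Hill-modelled concentration-response data.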
# [13] = qHTS Assay for Lipid Storage Modulators (AID 1519; calls by dose curve); conditions: Drosophila S3 cells, BODIPY lipid droplet/cell ratio, laser cytometry, cells loaded with oleic acid
# Summary of the method: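 Cells seeded at 5,000 per well were treated with compounds over a concentration series and loaded with oleic acid (400 uM, as added). Lipid droplet fluorescence (488 nm excitation, 500-530 nm channel) was read by laser-scanning cytometry and normalized to 20 uM Triacsin C.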
# [14] = biological target: DNA repair nuclease/redox regulator APEX1 (Homo sapiens) (UniProt P27695); experiment: qHTS Validation Assay for Inhibitors of the Human Apurinic/apyrimidinic Endonuclease 1 (APE1) (AID 1705;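 note: TAMRA fluorescence gain over two minutes as APE1 cuts a quenched THF abasic duplex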)
# Summary of the method: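 Fluorogenic double-stranded THF abasic-site substrate (5'-TAMRA/3'-BHQ-2), 50 nM final. Enzyme preincubated with compound 15 min at room temperature, then substrate added. Kinetic fluorescence (ex 525/em 598 nm) read three times at 60 s intervals; activity taken as third-minus-first read difference.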
# [15] = Counterscreen for APE1 Inhibitors: Fluorescent Dye Displacement Validation Assay (AID 1707)
# Summary of the method: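 Signal: ThO fluorescence (ex 480 nm/em 540 nm) on binding 50 nM dsDNA; displacement by test compound reduces it. Conditions: 250 nM dye, 50 mM Tris-HCl pH7.5, 2 mM MgCl2, 50mM NaCl, 0.01% Tween-20.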
# [16] = qHTS for differential inhibitors of proliferation of Plasmodium falciparum line 7G8 (AID 1815);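 note: parasite growth measured after three days of incubation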
# [17] = qHTS for differential inhibitors of proliferation of Plasmodium falciparum line GB4 (AID 1816); conditions: Potency: Plasmodium falciparum GB4 proliferation inhibition;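 note: parasite growth measured after 72 h incubation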
# [18] = qHTS for differential inhibitors of proliferation of Plasmodium falciparum line 3D7 (AID 1876);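 note: parasite growth measured after three days of culture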
# Chain of Muscarinic acetylcholine receptor M1 (Rattus norvegicus) (P08482 whole entry, looked up): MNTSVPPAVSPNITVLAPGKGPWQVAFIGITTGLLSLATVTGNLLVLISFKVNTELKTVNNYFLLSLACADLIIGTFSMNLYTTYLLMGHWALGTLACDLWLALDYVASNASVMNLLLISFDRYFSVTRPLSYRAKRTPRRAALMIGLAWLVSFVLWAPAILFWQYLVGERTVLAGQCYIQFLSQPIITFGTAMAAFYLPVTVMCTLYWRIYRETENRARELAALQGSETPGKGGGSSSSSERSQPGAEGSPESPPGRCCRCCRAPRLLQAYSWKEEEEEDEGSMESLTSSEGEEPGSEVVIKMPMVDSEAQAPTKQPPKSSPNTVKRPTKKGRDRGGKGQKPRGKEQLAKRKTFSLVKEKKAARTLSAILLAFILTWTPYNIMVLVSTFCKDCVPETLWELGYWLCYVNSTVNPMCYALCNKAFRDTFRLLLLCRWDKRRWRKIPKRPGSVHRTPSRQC
# Chain of Glucocorticoid receptor (Homo sapiens) (P04150 whole entry, looked up, the tested form may be a part): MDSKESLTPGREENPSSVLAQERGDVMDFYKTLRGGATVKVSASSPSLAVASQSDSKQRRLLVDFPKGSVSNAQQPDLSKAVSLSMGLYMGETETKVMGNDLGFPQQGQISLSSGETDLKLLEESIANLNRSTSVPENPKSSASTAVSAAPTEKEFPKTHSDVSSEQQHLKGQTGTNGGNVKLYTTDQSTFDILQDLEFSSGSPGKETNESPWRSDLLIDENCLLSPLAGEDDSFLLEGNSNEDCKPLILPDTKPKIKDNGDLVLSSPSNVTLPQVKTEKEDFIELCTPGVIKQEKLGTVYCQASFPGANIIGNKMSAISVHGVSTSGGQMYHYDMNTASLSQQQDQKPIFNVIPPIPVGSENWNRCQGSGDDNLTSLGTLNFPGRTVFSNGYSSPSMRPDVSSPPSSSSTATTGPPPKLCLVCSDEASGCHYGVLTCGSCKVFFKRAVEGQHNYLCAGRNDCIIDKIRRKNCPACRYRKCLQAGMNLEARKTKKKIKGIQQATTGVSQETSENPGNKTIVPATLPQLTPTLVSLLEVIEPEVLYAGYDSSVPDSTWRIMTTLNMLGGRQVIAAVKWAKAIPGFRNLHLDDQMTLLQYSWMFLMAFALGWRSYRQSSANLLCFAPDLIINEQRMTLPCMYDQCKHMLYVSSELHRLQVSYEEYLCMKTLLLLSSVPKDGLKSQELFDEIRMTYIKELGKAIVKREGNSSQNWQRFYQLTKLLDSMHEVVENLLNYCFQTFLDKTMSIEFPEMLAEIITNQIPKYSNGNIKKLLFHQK
# Chain of Alpha-galactosidase (Coffea arabica) (Q42656 whole entry, looked up): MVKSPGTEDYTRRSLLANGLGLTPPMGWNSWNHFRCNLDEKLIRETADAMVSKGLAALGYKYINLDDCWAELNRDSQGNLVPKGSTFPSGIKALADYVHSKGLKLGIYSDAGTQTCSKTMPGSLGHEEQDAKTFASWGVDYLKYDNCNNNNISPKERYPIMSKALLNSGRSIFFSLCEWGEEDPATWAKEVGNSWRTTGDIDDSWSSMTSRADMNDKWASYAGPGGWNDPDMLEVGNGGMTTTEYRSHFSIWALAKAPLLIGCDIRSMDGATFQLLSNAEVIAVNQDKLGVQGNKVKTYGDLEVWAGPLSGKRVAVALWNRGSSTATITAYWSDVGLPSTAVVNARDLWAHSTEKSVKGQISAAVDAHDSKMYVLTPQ
# Chain of DNA repair nuclease/redox regulator APEX1 (Homo sapiens) (P27695 whole entry, looked up): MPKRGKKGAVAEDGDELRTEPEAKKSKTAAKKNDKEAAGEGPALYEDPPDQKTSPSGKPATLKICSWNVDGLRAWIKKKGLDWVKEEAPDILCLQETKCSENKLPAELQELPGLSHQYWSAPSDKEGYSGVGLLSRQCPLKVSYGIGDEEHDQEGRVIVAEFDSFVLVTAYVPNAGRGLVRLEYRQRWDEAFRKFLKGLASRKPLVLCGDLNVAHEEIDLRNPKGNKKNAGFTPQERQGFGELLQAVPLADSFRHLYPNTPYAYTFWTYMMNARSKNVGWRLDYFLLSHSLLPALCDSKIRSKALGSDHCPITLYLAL
# Chain of Guanine nucleotide-binding protein G(i) subunit alpha-1 (Homo sapiens) (P63096 whole entry, looked up): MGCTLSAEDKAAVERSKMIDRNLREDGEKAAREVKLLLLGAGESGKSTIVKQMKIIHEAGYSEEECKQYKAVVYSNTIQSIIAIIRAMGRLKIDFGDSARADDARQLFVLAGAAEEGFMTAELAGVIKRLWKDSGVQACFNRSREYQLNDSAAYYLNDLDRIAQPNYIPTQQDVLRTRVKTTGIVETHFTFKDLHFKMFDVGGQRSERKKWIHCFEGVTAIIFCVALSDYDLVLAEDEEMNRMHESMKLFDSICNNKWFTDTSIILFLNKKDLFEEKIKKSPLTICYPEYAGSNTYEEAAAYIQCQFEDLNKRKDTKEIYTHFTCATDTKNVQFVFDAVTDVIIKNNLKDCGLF
# Chain of Pyruvate kinase (Leishmania mexicana) (Q27686 2-499 E452W): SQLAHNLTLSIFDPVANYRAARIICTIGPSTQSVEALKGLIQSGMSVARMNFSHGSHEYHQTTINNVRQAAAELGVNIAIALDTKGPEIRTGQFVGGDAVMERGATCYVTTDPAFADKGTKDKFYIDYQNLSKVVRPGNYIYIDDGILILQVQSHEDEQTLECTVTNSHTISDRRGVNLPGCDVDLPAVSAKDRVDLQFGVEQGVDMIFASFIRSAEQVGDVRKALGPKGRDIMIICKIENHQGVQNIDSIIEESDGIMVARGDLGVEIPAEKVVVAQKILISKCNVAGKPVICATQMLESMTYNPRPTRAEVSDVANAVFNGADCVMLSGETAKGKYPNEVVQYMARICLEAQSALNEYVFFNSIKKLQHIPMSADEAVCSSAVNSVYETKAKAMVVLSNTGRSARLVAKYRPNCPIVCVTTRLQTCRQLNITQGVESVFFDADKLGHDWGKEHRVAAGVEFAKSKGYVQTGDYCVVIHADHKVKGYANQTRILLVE
# Chain of Alpha-galactosidase A (Homo sapiens) (P06280 whole entry, looked up): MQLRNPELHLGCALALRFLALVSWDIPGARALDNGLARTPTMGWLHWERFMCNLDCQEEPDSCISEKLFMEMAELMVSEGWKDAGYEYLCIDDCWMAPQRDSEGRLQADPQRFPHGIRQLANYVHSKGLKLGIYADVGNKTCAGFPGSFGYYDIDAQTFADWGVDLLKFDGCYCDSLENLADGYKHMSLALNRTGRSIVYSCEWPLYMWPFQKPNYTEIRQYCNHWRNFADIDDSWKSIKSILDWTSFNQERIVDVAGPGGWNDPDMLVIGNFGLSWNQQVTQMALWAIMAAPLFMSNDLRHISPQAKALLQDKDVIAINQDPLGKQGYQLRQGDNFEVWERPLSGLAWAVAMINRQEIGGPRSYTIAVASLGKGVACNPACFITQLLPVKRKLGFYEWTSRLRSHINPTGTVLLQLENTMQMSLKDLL
# Chain of Pyruvate kinase PKM (Homo sapiens) (P14618 whole entry, looked up): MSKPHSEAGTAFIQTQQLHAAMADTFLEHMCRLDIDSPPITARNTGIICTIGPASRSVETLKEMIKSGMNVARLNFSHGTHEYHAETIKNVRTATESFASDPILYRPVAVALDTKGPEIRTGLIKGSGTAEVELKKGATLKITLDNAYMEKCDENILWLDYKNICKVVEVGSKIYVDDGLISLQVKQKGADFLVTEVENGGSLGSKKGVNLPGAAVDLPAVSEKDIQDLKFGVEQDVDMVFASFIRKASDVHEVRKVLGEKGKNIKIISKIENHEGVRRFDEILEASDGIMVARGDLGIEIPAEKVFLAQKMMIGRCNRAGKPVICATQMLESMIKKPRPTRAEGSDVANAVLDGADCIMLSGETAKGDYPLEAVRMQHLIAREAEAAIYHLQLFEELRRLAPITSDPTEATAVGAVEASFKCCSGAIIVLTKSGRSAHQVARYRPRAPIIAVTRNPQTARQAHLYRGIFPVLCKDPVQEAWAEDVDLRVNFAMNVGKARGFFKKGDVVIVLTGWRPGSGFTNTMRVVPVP
compound,measurement,setting,value
N[C@@H](Cn1cc(I)c(=O)[nH]c1=O)C(=O)O,Potency,[1],> 46 µM (inactive)
same,Potency,[2],> 46 µM (inactive)
same,outcome,[3],inactive
same,outcome,[4],inactive
same,Potency,[5],inactive
same,Potency,[6],inactive
same,outcome,[7],inactive
same,outcome,[8],inactive
same,outcome,[9],inactive
same,outcome,[10],inactive
same,outcome,[11],inactive
same,outcome,[12],inactive
same,"activity change, negative = inhibition",[13]; at 57.5 µM (top of the series),1.49% (inactive) and 0.139% (inactive)
same,max response,[13]; measured here: cell count channel max response,1.2% and -23.8%
same,max response,[13]; measured here: lipid channel max response,4.16% and -23.5%
same,Potency,[14],inactive
same,Potency,[15],inactive
same,Potency,[16],inactive
same,Potency,[17],inactive
same,Potency,[18],inactive
